Measured values as given in PubChem BioAssay (NCATS).
Results filed as inconclusive are left out. Activity calls are given as the source filed them. Unless noted, calls come from the whole dose curve; as a rule, active = well fitted curve in the direction sought with a large enough effect; inconclusive = small, poorly fitted or top-dose-only effect, or another doubt; inactive = no such curve, though single readings can be large; an effect the other way counts as inactive or inconclusive.

Legend:
[1] = target: Cytochrome P450 3A4 (Homo sapiens) (UniProt P08684); test: qHTS for inhibitors of CYP3A4 against the NCATS DSHEA and TCM libraries (AID 1919971);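 note: % is set by controls: 0 for no effect and ±100 for the full control effect; inhibition lowers luminescence from luciferin made by CYP3A4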
Procedure, shortened: (§1)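 Light output from converted D-luciferin reports remaining CYP activity. Compounds preincubate with enzyme and substrate for 15 min; NADPH regeneration (1x final) runs the reaction for 30-45 min.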

[2] = target: Cytochrome P450 2D6 (Homo sapiens) (UniProt P10635); test: qHTS for inhibitors of CYP2D6 against the NCATS DSHEA and TCM libraries (AID 1919972); note: % is set by controls: 0 for no effect and ±100 for the full control effect
Procedure, shortened: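 Steps: enzyme plus luciferin substrate dispensed; test substances pinned; 15 min RT; 1x NADPH regenerating solution added, 30–45 min RT protected from light; detection reagent, 30 min RT; luminescence measured. Minus-enzyme wells as background.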

[3] = target: Cytochrome P450 2C9 (Homo sapiens) (UniProt P11712); test: qHTS for inhibitors of CYP2C9 against the NCATS DSHEA and TCM libraries (AID 1919973);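 note: luminogenic pro-luciferin CYP2C9 substrate turned into luciferin with NADPH regeneration; % is set by controls: 0 for no effect and ±100 for the full control effect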
Procedure, shortened: as §1

[4] = target: Cytochrome P450 2C19 (Homo sapiens) (UniProt P33261); test: qHTS for inhibitors of CYP2C19 against the NCATS DSHEA and TCM libraries (AID 1919974);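 note: luminescence from luciferin released by CYP2C19 oxidation of a pro-luciferin substrate; % is set by controls: 0 for no effect and ±100 for the full control effect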
Procedure, shortened: as §1

[5] = KB-3-1 P-gp reporter qHTS against the NCATS DSHEA and TCM libraries (AID 1919975); note: 0% is about no effect
Procedure, shortened: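 72 h exposure of KB-3-1 cells (DMEM, 10% FBS) to DSHEA/TCM samples, concentration-response; cell viability measured as CellTiter-Glo luminescence after 30 min at room temperature.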

[6] = qHTS Counterscreen for compound interference against the NCATS DSHEA and TCM libraries (AID 1919978); conditions: firefly luciferase detection reagent interference, luminescence; note: % of control where 0% means no effect
Procedure, shortened: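 Read-out is luminescence after 30 min at RT with luciferin detection reagent. Before that, compounds (19.5 nM to 39.8 uM final) sat 15 min at RT with 1 uM D-luciferin or 100 mM potassium phosphate buffer. PTC124 served as intraplate control.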

[7] = Dual reporter qHTS for agonist of Pregnane X Receptor (hPXR) against the NCATS DSHEA and TCM libraries: Fluorescence readout (AID 1920058); note: 0% is about no effect
Procedure, shortened: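 Measures viability of the PXR reporter HepG2 line by protease-substrate fluorescence (405/540 nm), taken 1 h after CellTiter-Fluor addition. Substances are tested as concentration series over a ~24 h exposure, with rifampicin as agonist control.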

[8] = target: Nuclear receptor subfamily 1 group I member 2 (Homo sapiens) (UniProt O75469); test: Dual reporter qHTS for agonist of Pregnane X Receptor (hPXR) against the NCATS DSHEA and TCM libraries: Luminescence readout (AID 1920059); note: 0% is about no effect
Procedure, shortened: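 hPXR-LucHepG2 cells in phenol red-free DMEM with 5% charcoal-stripped FBS, 2000 cells/well, attached 5 h, then exposed 24 h at 37C to compounds; rifampicin as positive agonist control (2.8 nM–92 uM). Luciferase luminescence read.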

[9] = target: Nuclear receptor subfamily 1 group I member 2 (Homo sapiens) (UniProt O75469); test: Dual reporter qHTS for antagonist of Pregnane X Receptor (hPXR) against the NCATS DSHEA and TCM libraries: Luminescence Readout (AID 1920060); note: 0% is about no effect
Procedure, shortened: (§2)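 Rifampicin-stimulated (2 uM final) hPXR-luciferase HepG2 cells were treated for 24 h with DSNP/TCM substances. Viability came from CellTiter-Fluor fluorescence, reporter activity from ONE-Glo luminescence.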

[10] = Dual reporter qHTS for antagonist of Pregnane X Receptor (hPXR) against the NCATS DSHEA and TCM libraries: Fluorescence Readout (AID 1920061); note: 0% is about no effect
Procedure, shortened: as §2

[11] = qHTS profiling for inhibitors of Plasmodium falciparum proliferation (AID 504749); note: nearly all actives have a fitted effect of over 60% in size; note: potency is the fitted concentration of half-maximal effect;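 for activity, negative = inhibition: 0% = DMSO vehicle and full inhibition = artemisinin control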; conditions: P. falciparum in erythrocytes, SYBR Green DNA, 72 h
Procedure, shortened: (§3)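 P. falciparum-infected erythrocytes (0.3% parasitemia, 2.5% hematocrit final) were exposed to compounds for 72 h at 37 C in 5% CO2, then lysed with SYBR Green buffer overnight at room temperature; parasite DNA fluorescence was normalized to artemisinin and DMSO controls.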

[12] = system: 3D7; test: as above; conditions: P. falciparum in erythrocytes, SYBR Green DNA, 72 h; series mostly up to 28.7 µM
Procedure, shortened: as §3

[13] = system: 7G8; test: as above; conditions: P. falciparum in erythrocytes, SYBR Green DNA, 72 h; series mostly up to 28.7 µM
Procedure, shortened: as §3

[14] = system: AA1029; test: as above; conditions: P. falciparum in erythrocytes, SYBR Green DNA, 72 h; series mostly up to 28.7 µM
Procedure, shortened: as §3

[15] = system: AS120; test: as above; conditions: P. falciparum in erythrocytes, SYBR Green DNA, 72 h; series mostly up to 28.7 µM
Procedure, shortened: as §3

[16] = target: Luciferin 4-monooxygenase (Photinus pyralis) (UniProt P08659); test: Primary firefly luciferase (FLuc) qHTS assay for identification of artifact compounds. (AID 1845220); conditions: outcome: dose series up to 54.1 µM; note: nearly all actives have a fitted effect of over 60% in size
Procedure, shortened: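 In this counter-screen for luciferase artifacts, test compounds met substrate (10 uM each luciferin and ATP) before 10 nM enzyme started the reaction. Light output was measured 5 min later.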

[17] = Primary fluorescence-based thiol-reactive (MSTI) qHTS assay for identification of artifact compounds. (AID 1845221);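 note: thiol-reactive compounds lower the probe fluorescence signal; nearly all actives have a fitted effect of over 65% in size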
Procedure, shortened: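 MSTI probe at 4 uM final in 2% DMSO/PBS pH 7.4; compounds, 1 h at room temperature in dark. Fluorescence Ex/Em 525/598 nm, normalised to Acetyl-MSTI and MSTI, fitted to 4-parameter Hill.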

[18] = Primary redox qHTS assay for identification of artifact compounds. (AID 1845223);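 note: 0% = DMSO and 100% = reference compound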
Procedure, shortened: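 Amplex Red (25 uM) and HRP (250 mU/mL) in HBSS, with compounds for 15 min, then 250 uM DTT for 30 min, room temperature, dark. Fluorescence 525/598 nm read; normalized to DMSO and 10 uM DA3003; Hill fit.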

[19] = qHTS drug screen for cell cycle checkpoint inhibitors in PARPi-resistant BRCA-mutant ovarian cancer cell lines. (AID 1963452; calls by dose curve); conditions: PEO1/OlaR viability, CellTiter-Glo luminescence, 96 h, stronger effect = lower value
Procedure, shortened: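 PEO1, PEO4 and PEO1/OlaR ovarian cancer cells, 600 per well, exposed 96 h at 37C to a dilution series. Viability read by CellTiter-Glo luminescence, normalized to DMSO and empty wells; activity summarized as Z-AUC.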

[20] = at 28.7 µM (top of the series), parasite line A
[21] = at 28.7 µM (top of the series), parasite line B
[22] = measured here: PEO1 parental Z-AUC
[23] = at 12.8 µM (top of the series), parasite line A

Sequence of Nuclear receptor subfamily 1 group I member 2 (Homo sapiens) (O75469 whole entry, looked up): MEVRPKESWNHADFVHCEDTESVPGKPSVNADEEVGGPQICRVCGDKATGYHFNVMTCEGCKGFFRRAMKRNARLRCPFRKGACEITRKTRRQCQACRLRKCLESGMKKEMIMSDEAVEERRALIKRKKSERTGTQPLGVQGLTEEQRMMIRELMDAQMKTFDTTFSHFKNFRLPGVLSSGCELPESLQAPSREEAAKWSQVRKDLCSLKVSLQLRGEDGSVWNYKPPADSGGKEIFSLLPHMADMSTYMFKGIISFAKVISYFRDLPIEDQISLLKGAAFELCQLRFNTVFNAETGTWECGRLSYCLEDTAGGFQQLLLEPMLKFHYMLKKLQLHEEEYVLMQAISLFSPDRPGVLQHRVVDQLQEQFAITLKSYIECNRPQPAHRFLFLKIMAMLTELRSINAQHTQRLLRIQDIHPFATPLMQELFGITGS
Sequence of Cytochrome P450 3A4 (Homo sapiens) (P08684 whole entry, looked up): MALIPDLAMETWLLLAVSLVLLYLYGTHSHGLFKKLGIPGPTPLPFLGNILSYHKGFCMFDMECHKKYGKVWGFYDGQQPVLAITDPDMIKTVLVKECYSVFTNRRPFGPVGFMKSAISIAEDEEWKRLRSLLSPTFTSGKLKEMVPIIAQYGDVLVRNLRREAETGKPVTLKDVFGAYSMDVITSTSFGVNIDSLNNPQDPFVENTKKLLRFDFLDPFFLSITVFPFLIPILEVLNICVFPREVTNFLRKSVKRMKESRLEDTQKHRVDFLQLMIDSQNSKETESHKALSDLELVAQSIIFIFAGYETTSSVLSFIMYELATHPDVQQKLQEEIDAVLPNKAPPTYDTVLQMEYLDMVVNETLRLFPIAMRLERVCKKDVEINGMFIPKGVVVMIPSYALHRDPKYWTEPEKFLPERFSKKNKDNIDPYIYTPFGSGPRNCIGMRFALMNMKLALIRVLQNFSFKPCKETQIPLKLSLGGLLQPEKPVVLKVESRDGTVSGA
Sequence of Cytochrome P450 2D6 (Homo sapiens) (P10635 whole entry, looked up): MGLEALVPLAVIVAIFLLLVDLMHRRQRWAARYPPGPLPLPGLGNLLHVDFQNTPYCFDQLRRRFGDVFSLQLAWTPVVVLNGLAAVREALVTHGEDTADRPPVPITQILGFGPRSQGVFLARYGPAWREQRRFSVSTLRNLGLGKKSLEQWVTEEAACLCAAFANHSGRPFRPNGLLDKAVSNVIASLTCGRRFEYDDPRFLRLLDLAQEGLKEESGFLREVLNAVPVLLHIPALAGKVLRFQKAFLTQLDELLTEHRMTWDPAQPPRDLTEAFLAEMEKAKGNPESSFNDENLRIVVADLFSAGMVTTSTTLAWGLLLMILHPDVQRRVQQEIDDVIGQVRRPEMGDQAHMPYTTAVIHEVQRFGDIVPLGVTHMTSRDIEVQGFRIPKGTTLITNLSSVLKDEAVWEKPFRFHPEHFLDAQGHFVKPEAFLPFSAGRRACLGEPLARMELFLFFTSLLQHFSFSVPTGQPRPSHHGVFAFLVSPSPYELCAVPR
Sequence of Cytochrome P450 2C9 (Homo sapiens) (P11712 whole entry, looked up): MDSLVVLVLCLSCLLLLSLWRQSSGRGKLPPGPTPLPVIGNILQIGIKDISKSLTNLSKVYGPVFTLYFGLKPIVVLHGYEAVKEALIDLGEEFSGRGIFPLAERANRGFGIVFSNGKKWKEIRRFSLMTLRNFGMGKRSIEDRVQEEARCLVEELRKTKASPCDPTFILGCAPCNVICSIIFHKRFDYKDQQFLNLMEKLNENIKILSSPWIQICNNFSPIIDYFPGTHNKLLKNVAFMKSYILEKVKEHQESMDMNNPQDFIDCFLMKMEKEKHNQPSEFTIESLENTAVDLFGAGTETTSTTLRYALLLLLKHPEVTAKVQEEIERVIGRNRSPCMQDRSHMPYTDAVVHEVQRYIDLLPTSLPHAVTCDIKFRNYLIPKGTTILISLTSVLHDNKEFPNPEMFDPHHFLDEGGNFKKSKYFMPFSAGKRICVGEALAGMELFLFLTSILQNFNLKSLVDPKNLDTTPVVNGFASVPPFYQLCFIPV
Sequence of Cytochrome P450 2C19 (Homo sapiens) (P33261 whole entry, looked up): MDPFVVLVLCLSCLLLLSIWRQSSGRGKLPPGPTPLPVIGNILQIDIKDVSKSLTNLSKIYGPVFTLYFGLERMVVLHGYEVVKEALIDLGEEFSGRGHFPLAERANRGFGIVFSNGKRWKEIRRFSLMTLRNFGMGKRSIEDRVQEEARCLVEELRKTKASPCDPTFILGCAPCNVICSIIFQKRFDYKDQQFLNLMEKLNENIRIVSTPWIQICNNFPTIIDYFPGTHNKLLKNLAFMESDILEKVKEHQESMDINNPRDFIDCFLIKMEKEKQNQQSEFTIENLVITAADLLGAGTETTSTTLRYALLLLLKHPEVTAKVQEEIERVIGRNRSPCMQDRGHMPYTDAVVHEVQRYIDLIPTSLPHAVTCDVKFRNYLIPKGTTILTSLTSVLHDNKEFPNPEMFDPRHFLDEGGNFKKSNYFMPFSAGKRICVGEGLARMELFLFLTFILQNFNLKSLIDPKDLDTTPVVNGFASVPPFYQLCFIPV

O=c1ccc2ccccc2o1
inactive: outcome [1] | outcome [2] | outcome [3] | Potency [4] | outcome [5] | max response [6] 0.354% | outcome [7] | outcome [8] | outcome [9] | outcome [10] | activity, negative = inhibition [11, 20] 10.1% | activity, negative = inhibition [11, 21] 1.35% | Potency [12] | Potency [13] | Potency [14] | Potency [15]

Cc1nc2n(c(=O)c1CCN1CCC(c3noc4cc(F)ccc34)CC1)CCC[C@H]2O
inactive: outcome [16] | Potency [17] | outcome [18]

COC(=O)C1=C(C)NC(C)=C(C(=O)O[C@@H]2CCCN(Cc3ccccc3)C2)[C@@H]1c1cccc([N+](=O)[O-])c1
inactive: outcome [16] | Potency [17] | outcome [18]

Cc1ccccc1C(=O)Nc1ccc(C(=O)N2CCCC(N(C)C)c3ccccc32)cc1 (stereo unspecified)
inactive: outcome [16] | Potency [17] | outcome [18]

CN1[C@@H]2CC[C@H]1CC(OC(=O)c1c[nH]c3ccccc13)C2 (stereo partly specified)
inactive: outcome [16] | Potency [17] | outcome [18]

CC(=O)OCC(=O)[C@@]1(O)CC[C@H]2[C@@H]3CCC4=CC(=O)C=C[C@]4(C)[C@H]3[C@@H](O)C[C@@]21C
1.1: Z-AUC [19, 22]
inactive: outcome [16] | Potency [17] | outcome [18] | Z-AUC [19] -0.27
0.219: Z-AUC ([19]; measured here: PEO4 Z-AUC)

C#C[C@]1(OC(C)=O)CC[C@H]2[C@@H]3CCC4=C[C@@H](OC(C)=O)CC[C@@H]4[C@H]3CC[C@@]21C
inactive: outcome [16] | Potency [17] | outcome [18] | activity, negative = inhibition [11, 20] -15% | activity, negative = inhibition [11, 21] -19.2% | Potency [12] | Potency [13] | Potency [14] | Potency [15]

Cc1onc(-c2c(Cl)cccc2Cl)c1C(=O)N[C@@H]1C(=O)N2[C@@H]1SC(C)(C)[C@@H]2C(=O)O
inactive: outcome [16] | Potency [17]

O=c1[nH]c(=O)n([C@H]2CCCO2)cc1F
inactive: outcome [16] | Potency [17] | outcome [18]

Nc1ccc(C(=O)O)cc1
inactive: outcome [1] | outcome [2] | outcome [3] | outcome [5] | max response [6] -2.08% | outcome [7] | outcome [8] | outcome [10] | activity, negative = inhibition [11, 20] -7.02% | activity, negative = inhibition [11, 21] 4.76% | Potency [12] | Potency [13] | Potency [14] | Potency [15]

COc1ccc(CN2CCN(C(c3ccc(F)cc3)c3ccc(F)cc3)CC2)c(OC)c1OC
active: Potency ([11]; parasite line A) 8.91 µM | Potency ([11]; parasite line B) 8.91 µM | Potency [12] 7.94 µM | Potency [13] 2.82 µM | Potency [14] 10 µM | Potency [15] 7.08 µM
inactive: outcome [16] | Potency [17] | outcome [18]

CNCCC(Oc1ccccc1C)c1ccccc1 (stereo unspecified)
inactive: activity, negative = inhibition [11, 20] 4.27% | activity, negative = inhibition [11, 21] 4.69% | Potency [12]

c1ccc(CNCCNCc2ccccc2)cc1
inactive: activity, negative = inhibition [11, 20] 2.06% | activity, negative = inhibition [11, 21] 5.37% | Potency [12]
active: Potency [13] 10 µM

COC(=O)[C@@H]1CC2=CC(=O)CC[C@]2(C)[C@@]23O[C@@H]2C[C@@]2(C)[C@@H](CC[C@@]24CCC(=O)O4)[C@H]13
0.317: Z-AUC ([19]; measured here: PEO4 Z-AUC)
-0.149: Z-AUC [19, 22]
inactive: Z-AUC [19] -0.162 | activity, negative = inhibition [11, 20] 8.39% | activity, negative = inhibition [11, 21] 17.6% | Potency [12] | Potency [13] | Potency [14] | Potency [15]

CCC(C(=O)OCCN(CC)CC)c1ccccc1 (stereo unspecified)
inactive: activity, negative = inhibition [11, 20] -4.21% | activity, negative = inhibition [11, 21] 8.52% | Potency [12] | Potency [13] | Potency [14] | Potency [15]

CCOC(=O)COc1ccc2c(C)c(CCN(CC)CC)c(=O)oc2c1Cl
active: Potency ([11]; parasite line A) 3.55 µM
inactive: activity, negative = inhibition [11, 21] -29.4% | Potency [12] | Potency [13] | Potency [14]

C[C@]12CCC(=O)C=C1[C@@H]1C[C@@H]1[C@H]1[C@@H]3[C@@H]4C[C@@H]4[C@@]4(CCC(=O)O4)[C@@]3(C)CC[C@@H]12
1.11: Z-AUC ([19]; measured here: PEO4 Z-AUC)
inactive: Z-AUC [19] 1.29
0.636: Z-AUC [19, 22]

CCCCCCCCCCCCCCCC[N+](C)(C)CCN(Cc1ccc(OC)cc1)c1ncccn1
inactive: activity, negative = inhibition [11, 23] -28.5%

Cc1c(F)c(N2CCNC(C)C2)cc2c1c(=O)c(C(=O)O)cn2C1CC1 (stereo unspecified)
inactive: activity, negative = inhibition [11, 20] 8.42% | activity, negative = inhibition [11, 21] 6.98% | Potency [12] | Potency [13] | Potency [14] | Potency [15]

CCCCCCCCCCCCCCCC[N+](C)(C)CC
active: Potency ([11]; parasite line A) 3.98 µM | Potency ([11]; parasite line B) 5.01 µM | Potency [12] 3.55 µM | Potency [13] 3.55 µM | Potency [14] 4.47 µM | Potency [15] 5.01 µM

COc1c(C)c2c(c(O)c1C/C=C(\C)CCC(=O)O)C(=O)OC2
active: Potency ([11]; parasite line A) 3.16 µM | Potency ([11]; parasite line B) 3.55 µM | Potency [12] 3.55 µM | Potency [13] 2.51 µM | Potency [14] 2.51 µM | Potency [15] 3.16 µM
inactive: Z-AUC [19] -0.522
-0.0213: Z-AUC [19, 22]
-0.309: Z-AUC ([19]; measured here: PEO4 Z-AUC)

CC(=O)N(O)CCCCCNC(=O)CCC(=O)N(O)CCCCCNC(=O)CCC(=O)N(O)CCCCCN
-0.402: Z-AUC [19, 22]
-0.683: Z-AUC ([19]; measured here: PEO4 Z-AUC)
inactive: Z-AUC [19] -0.069 | activity, negative = inhibition [11, 23] 5.32% | activity, negative = inhibition ([11]; at 12.8 µM (top of the series), parasite line B) 1.3% | Potency [12] | Potency [13] | Potency [14] | Potency [15]

O=c1c(-c2ccccc2)c1-c1ccccc1
active: Potency ([11]; parasite line A) 11.2 µM | Potency ([11]; parasite line B) 10 µM | Potency [12] 11.2 µM | Potency [13] 8.91 µM
